# Screening results deposited in PubChem BioAssay by Broad Institute.
# ROS inducer = inducers of reactive oxygen species in cancer cells; U2OS ROS induction, H2DCF-DA fluorescence; ROS induction (% of piperlongumine), % at 10 µM; hit rate 2% among 46,000; AID 624156; in the data active means ROS induction above about 79%, passing the limit was not always enough;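 further: 0% = DMSO vehicle median and 100% = reference compound median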
# Active calls of the source: *. Only a selection was taken, and hits are over-represented in it overall.
SMILES,ROS inducer
CSc1nc(-c2ccc(Cl)cc2)nn1C(=O)N(C)C,-9.0
CO[C@H]1[C@H](O)[C@H](O[C@H]2CC[C@]3(C)C4CC[C@]5(C)[C@H](C6=CC(=O)OC6)CC[C@]5(O)C4CC[C@@H]3C2)O[C@@H](C)[C@@H]1O (some centres undefined),2.2
COC1CC(OC2C(C)OC(OC3C(C)OC(OC4C(C)OC(O[C@H]5CC[C@@]6(C)C(=CC[C@]7(O)C6CC(OC(=O)c6ccccc6)[C@@]6(C)[C@]7(O)CC[C@@]6(O)C(C)=O)C5)CC4OC)CC3OC)CC2OC)OC(C)C1O (some centres undefined),20.1
C=C1[C@@H](C)[C@H]2[C@H](Cc3ccccc3)NC(=O)[C@]23[C@H](OC(C)=O)C=C[C@](C)(O)C(=O)[C@@H](C)C/C=C/[C@H]3[C@@H]1O,23.0
CO[C@@H]1[C@H](O)[C@@H](O[C@@H]2C[C@H]3CC[C@@H]4C(CC[C@]5(C)[C@@H](C6=CC(=O)OC6)CC[C@]45O)[C@@]3(C)[C@H](O)C2)O[C@H](C)[C@@H]1O[C@@H]1O[C@H](CO)[C@@H](O)[C@H](O)[C@H]1O (some centres undefined),6.0
Cc1cc(-n2c(=S)[nH]c3ccccc3c2=O)ccc1Br,-15.4
C[C@H]1O[C@@H](O[C@H]2[C@@H](O)C[C@H](O[C@H]3[C@@H](O)C[C@H](O[C@H]4CC[C@@]5(C)[C@H](CC[C@@H]6[C@@H]5CC[C@]5(C)[C@@H](C7=CC(=O)OC7)CC[C@]65O)C4)O[C@@H]3C)O[C@@H]2C)C[C@H](O)[C@@H]1O,114.2*
CO[C@H]1[C@H](O)[C@H](O[C@H]2CC[C@]3(C)C4CC[C@]5(C)[C@H](C6=CC(=O)OC6)CC[C@]5(O)C4CC[C@@H]3C2)O[C@@H](C)[C@@H]1O[C@@H]1O[C@H](CO[C@@H]2O[C@H](CO)[C@@H](O)[C@H](O)[C@H]2O)[C@@H](O)[C@H](O)[C@H]1O (some centres undefined),5.7
C/C1=C/C(=O)O[C@@H]2C[C@@H](CC[C@H](C)/C=C\CC1)O[C@@](O)([C@@H]1CSC(=O)N1)C2,13.1
CC[C@]12C=CCN3CC[C@@]4(c5ccc(OC)cc5N(C)[C@H]4[C@@](O)(C(=O)OC)[C@@H]1OC(C)=O)[C@@H]32,117.3*
O=C(CCNS(=O)(=O)c1ccccc1)Nc1ccc(Br)cc1C(=O)c1ccccc1,-2.9
CSc1ncccc1C1=N/C(=C\N(C)C)C(=O)O1,-3.6
C[C@]12CC[C@H](O)C[C@H]1CC[C@@H]1[C@@H]2CC[C@]2(C)[C@@H](c3ccc(=O)oc3)CC[C@]12O,-5.9
Cn1c(CCN)nc2ccccc21,15.5
C=CCN1C(=O)/C(=C/c2cc(C)n(-c3ccccn3)c2C)C(=O)NC1=S,112.9*
C[C@@H]1O[C@@H](O[C@H]2[C@H](O)[C@@H](O)[C@H](O[C@@H]3C=C4CC[C@@H]5C(CC[C@]6(C)[C@@H](c7ccc(=O)oc7)CC[C@]56O)[C@@]4(C)CC3)O[C@@H]2CO)[C@H](O)[C@H](O)[C@H]1O (some centres undefined),60.6
C[C@H]1OC(O[C@H]2[C@@H](O)CC(O[C@H]3[C@@H](O)C[C@H](O[C@H]4CC[C@]5(C)C6CC[C@]7(C)[C@@H](C8=CC(=O)OC8)[C@@H](O)C[C@]7(O)[C@@H]6CC[C@@H]5C4)O[C@@H]3C)O[C@@H]2C)C[C@H](O)C1O (some centres undefined),2.5
C=C1C(=O)O[C@@H]2/C=C(/C)CC/C=C(/C)C[C@@H](OC(=O)/C(=C/CO)CO)C12 (some centres undefined),66.3
O=C1NC(=O)N(c2ccccc2)C(=O)/C1=C/c1ccco1,83.0*
CC(=O)NCC1CCCN2CCCCC12 (centres undefined),-7.2
CCC(C)[C@H]1O[C@]2(C=C[C@@H]1C)C[C@@H]1C[C@@H](C/C=C(\C)[C@@H](OC3C[C@H](OC)C(O[C@H]4C[C@H](OC)[C@@H](O)[C@H](C)O4)[C@H](C)O3)[C@@H](C)/C=C/C=C3\CO[C@@H]4[C@H](O)C(C)=C[C@@H](C(=O)O1)[C@]34O)O2 (some centres undefined),36.1
O=C1NC(=O)C(=C/C=C/c2ccccc2)C(=O)N1,-7.2
C[C@@H]1O[C@@H](OC2CCC3(C)C4CCC5(C)C(C6=CC(=O)OC6)CCC5(O)C4CC[C@H]3C2)[C@H](O)[C@H](O)[C@H]1O (some centres undefined),8.1
COc1cc[n+](OC(=O)N2CCCCC2)c(C)c1,-4.9
CC[C@@H]1/C=C\C=C\C[C@H](C)C(O)[C@](C)(O)C(=O)[C@H](C)C(O)[C@H](C)C(=O)[C@H](C)[C@@H](O)[C@H](C)/C=C/C(=O)O[C@H]2[C@@H](C)[C@@H](CC1)O[C@@]1(CC[C@@H](C)[C@@H](C[C@H](C)O)O1)[C@@H]2C (some centres undefined),132.8*
